aDG glyco up: activators of alpha-DG glycosylation, primary screen, uHTS, Pro5-aDG cells, AlphaScreen; activation, % at 10 µM; alpha-DG glycosylation AlphaScreen (IIH6); 0% Pro5, 100% B10-LARGE cell signal; actives 0.22% (n = 360,000);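 active means activation of at least 8% versus controls, or a plate z-score of at least 8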;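 further: Pro5 are CHO cells carrying HIG-tagged alpha-DG that lacks glycosylation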
PG9 Ab binder: binders of HIV-1 gp120 antibody PG9, primary screen, biochemical, TR-FRET. HIV-1 gp120 / PG9 antibody interaction. TR-FRET gp120-PG9 antibody binding. inhibition, % at 6.7 µM. actives 0.43% (n = 360,000); in the data active means inhibition above about 8.5%
NCF1 inh: p47phox/p22phox peptide binding inhibitors, primary screen, biochemical, uHTS, NADPH oxidase regulatory subunit; AID 1274, 2008; inhibition, % at 24.7 µM; fluorescence polarization, 2 h; actives 0.53% (n = 220,000);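 active means inhibition above about 30%, limit read from the data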;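 further: 0% = p47phox with labelled peptide and 100% = labelled peptide alone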
Target sequence (P14598 whole entry, looked up): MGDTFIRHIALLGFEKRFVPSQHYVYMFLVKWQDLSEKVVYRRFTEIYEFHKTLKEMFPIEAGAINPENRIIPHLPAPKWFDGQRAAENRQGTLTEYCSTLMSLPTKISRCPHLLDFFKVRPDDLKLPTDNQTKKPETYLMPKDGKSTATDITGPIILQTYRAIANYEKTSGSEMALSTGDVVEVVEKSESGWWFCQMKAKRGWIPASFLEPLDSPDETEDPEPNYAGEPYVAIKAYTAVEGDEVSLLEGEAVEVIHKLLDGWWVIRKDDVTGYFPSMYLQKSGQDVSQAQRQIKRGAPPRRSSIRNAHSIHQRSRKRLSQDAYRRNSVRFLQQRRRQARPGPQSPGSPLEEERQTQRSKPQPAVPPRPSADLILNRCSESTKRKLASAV
EBNA-1 inh: EBNA-1 DNA-binding inhibitors, primary screen, biochemical, fluorescence polarization | inhibition, % at 14.8 µM | actives 0.34% (n = 300,000) | AID 1950, 2009; in the data active means inhibition above about 28%
ZTA counter: counter-screen for EBNA-1 inhibitors: inhibitors of Epstein-Barr virus ZTA | inhibition, % at 11 µM | AID 2234 | P03206 | ZTA-DNA binding, fluorescence polarization | actives 0.15% (n = 320,000); in the data active means inhibition above about 33%
Target sequence (P03206 whole entry, looked up): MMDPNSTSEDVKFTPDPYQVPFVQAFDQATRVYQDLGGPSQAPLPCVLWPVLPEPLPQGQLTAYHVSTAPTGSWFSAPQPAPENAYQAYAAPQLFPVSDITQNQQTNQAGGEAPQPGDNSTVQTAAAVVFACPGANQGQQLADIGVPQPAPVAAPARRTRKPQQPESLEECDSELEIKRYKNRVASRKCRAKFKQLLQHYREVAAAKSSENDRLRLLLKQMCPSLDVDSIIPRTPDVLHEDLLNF
NR1D1 modulator: modulators of Rev-erb alpha DNA binding, primary screen, biochemical, FITC-DNA, fluorescence polarization, uHTS; Nuclear receptor subfamily 1 group D member 1 (Homo sapiens), P20393; Rev-erbα–FITC-DNA binding, 90 min; activity, % at 10 µM; actives 0.79% (n = 370,000); AID 1259318, 2017;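 active means activity above about 14%, limit read from the data; passing the limit was not always enough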;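 further: 0% = DMSO wells with 35 nM protein and 100% = DMSO wells with 750 nM protein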
Rev-erbA confirm: modulators of Rev-erb alpha DNA binding, confirmation, biochemical, FITC-DNA, fluorescence polarization, single point; shares compounds with NR1D1 modulator; 90 min; activation, % at 25 µM; actives 61% (n = 3,000); AID 1259319, 2017;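 active means activation at or above a set limit, or at least 3 SD above the negative control mean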;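 further: 0% = 35 nM protein with DMSO and 100% = 750 nM protein high control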
RORg counter: modulation of RORgamma DNA binding, dose response, counter-screen for Rev-erb alpha modulator project, biochemical, fluorescence polarization, FITC-DNA; shares compounds with NR1D1 modulator; purified RORgamma protein-FITC-DNA binding; IC50, µM; actives 8% (n = 910); AID 1259320, 2017;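 active means Compounds whose fitted half-maximal concentration for disrupting protein-DNA binding is below 10 micromolar; the record names Rev-erb in its text, so the target is in doubt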
* = called active by the depositor; i = inactive; / = no result shown. The list is not random: actives were taken first. Their share in the collection is about 1.9%.

SMILES | aDG glyco up | PG9 Ab binder | NCF1 inh | EBNA-1 inh | ZTA counter | NR1D1 modulator | Rev-erbA confirm | others
COc1cc2c3nnc(-c4ccc(F)cc4)c-3cn(Cc3ccc(C)cc3)c2cc1OC | 0 | 1 | -4 | 17 | 7 | 17 | /
Cc1nn(C)cc1NC(=O)C[C@H]1CC[C@H]2[C@@H](COc3ccc(NC(=O)Nc4ccccc4)cc3C(=O)N2C)O1 | / | / | / | / | / | 42* | 21*
N#CCSc1nc(-c2ccccc2)c2cc(Cl)ccc2n1 | 0 | 0 | 22 | 20 | -1 | 21* | 10
C#CCN1CC(N(C)CCOC(=O)c2cc3ccccc3[nH]2)CS1(=O)=O (stereo not given) | / | / | / | / | / | 10 | /
C=CCn1c(=NC(=O)c2ccco2)sc2cc(C(=O)OCC)ccc21 | 0 | 6 | 10 | 8 | 10 | 29* | 23*
COc1ccccc1CNC(=O)CSc1nc(N)c(C#N)c(-c2cccs2)c1C#N | 0 | 1 | -12 | -1 | 11 | 35* | 25*
COCCN1C(=O)/C(=C/c2ccc(N3CCCC3)cc2C)SC1=S | 0 | 1 | -261 | 2 | 6 | 25* | 39* | RORg counter=>40
Cn1cncc1[C@@](N)(c1ccc(Cl)cc1)c1ccc2c(c1)c(-c1cccc(Cl)c1)cc(=O)n2C | / | / | / | / | / | 14 | /
CCOc1cccc2sc(Cl)nc12 | 0 | 1 | -1 | 16 | -4 | -4 | /
O=C1CCCC(O)=C1C=Nc1ccc2c(c1)oc1ccccc12 | 0 | 0 | -4 | -7 | -3 | 30* | 28*
C[C@H]1CN(S(=O)C(C)(C)C)[C@@H](CCO)/C1=C\c1ccccc1 (stereo not given in full) | 0 | 1 | / | / | / | 15* | -1
CN(C)c1ccc(-c2nnn(CC(=O)NCc3ccc4c(c3)OCO4)n2)cc1 | 0 | 7 | -5 | 1 | 8 | 15* | 7
CN(C)C(=O)CSc1nc(-c2cccs2)c(-c2cccs2)[nH]1 | 0 | 0 | / | -11 | -13 | 22* | 24*
CCN(CC)C(=O)CSc1nc2cc3c(cc2c(=O)n1Cc1ccc(OC)cc1)OCO3 | 0 | 0 | 19 | -3 | -4 | 31* | 38* | RORg counter=i
COc1ccccc1N=C1NC(=O)/C(=C/c2ccc(N(C)C)cc2)S1 | 0 | -4 | / | -6 | -14 | 25* | 13
CC(C)(C)c1ccc(SC2=C[C@@]3(O)CC[C@@H](O)[C@@](Sc4ccc(C(C)(C)C)cc4)(C2=O)[C@H]3O)cc1 | 0 | -13 | / | / | / | 33* | 21*
CCOC(=O)c1c(C)nc2sc3c(=O)n(-c4ccc(C(C)=O)cc4)cnc3c2c1-c1ccc(OC)cc1 | 0 | 1 | -6 | 4 | 13 | 31* | 19*
CC(C)c1cc(C(=O)N(C2CCCCC2)C2CCCCC2)no1 | / | / | / | / | / | -4 | /
CCCCNC(=O)C[C@H]1C[C@@]2(C(=O)OC)C(=C[C@H](C3CCCC3)O[C@@H]2C)N(Cc2ccco2)C1=O | / | / | / | / | / | 4 | /
CCn1c(Cc2cccs2)nnc1SCC(=O)Nc1ccc(Cl)cc1C | / | / | / | / | / | 2 | /
COc1ccc(-c2ccc(-c3noc(C)n3)c(OC)n2)cc1 | 0 | -5 | -7 | -7 | -3 | 27* | 7
CCOC(=O)c1sc(NC(=S)NC(=O)c2ccc(OC)cc2)nc1C | 0 | 0 | / | 5 | 4 | 83* | 65* | RORg counter=>40
N#C/C(=C\c1ccc(N2CCOCC2)o1)C(=O)NCC1CCCO1 (stereo not given) | 0 | -17 | -22 | 1 | 0 | 21* | 13
O=C(CSc1nnc(-c2ccccc2O)o1)Oc1ccc(OCc2ccccc2)cc1 | 0 | 8 | 1 | 13 | 10 | 36* | 5
Cc1cccnc1NC(=O)c1c(O)c2cccc3c2n(c1=O)CCC3 | 0 | 0 | -6 | -1 | 1 | -1 | /
SMILES | aDG glyco up | PG9 Ab binder | NCF1 inh | EBNA-1 inh | ZTA counter | NR1D1 modulator | Rev-erbA confirm | others
Cc1cc(Br)cn2c(Cc3ccccc3)c(-c3ccc(Cl)cc3)nc12 | 0 | 1 | / | / | / | 25* | 12*
Clc1ccc(Nc2nc3ccccc3n3nnnc23)cc1 | 0 | -3 | -9 | -2 | -18 | 33* | 18*
Cc1cc(C)c2sc(NC(=O)c3ccc(N4C(=O)CCC4=O)cc3)nc2c1 | 0 | -2 | -19 | -1 | 20 | 9 | /
COC(=O)c1ccc(-c2ccc3c(c2)[C@]2(CCC[C@@H](O)[C@@H]2NC(=O)CCc2ccccc2)C(=O)N3Cc2ccccc2)cc1 | / | / | / | / | / | 0 | /
CC(C)c1ccccc1NC(=O)[C@@H]1CCCN1S(=O)(=O)c1cccc2cccnc12 | / | / | / | / | / | 3 | /
COc1ccccc1Cc1c(-c2cccc(Cl)c2)nc2c(C)cc(Br)cn12 | 0 | 2 | / | / | / | 22* | 11*
C=CCN1[C@@H](C)COc2cc(F)ccc2S1(=O)=O | / | / | / | / | / | 2 | /
COc1cc(O)c([C@@H](CC(=O)N2CC(C)CC(C)C2)c2ccc3c(c2)OCO3)c(OC)c1 (stereo not given in full) | / | / | / | / | / | 4 | /
CCOC(=O)c1sc(Nc2nc(C)cc(OC)n2)nc1C | 0 | 2 | -2 | 10 | -3 | 15* | 6
O=C(OCc1cn(Cc2ccccc2)nn1)N1CCCC1 | / | / | / | / | / | -2 | /
CC(C)(CC(=O)O)CC(=O)NCc1c(Cl)cccc1Sc1ccc(Cl)cc1 | 0 | 0 | -9 | 0 | -1 | 7 | /
C=CCN1C(=O)[C@@H](CC(=O)NCCCN2CCCC2=O)[C@]2(C(=O)OCC)CCCCC/C=C/12 | / | / | / | / | / | 9 | /
COC(=O)c1cc(-c2ccc(C(C)(C)C)cc2)c(=O)n2c1CCC2 | / | / | / | / | / | -6 | /
CCN(CC)C(=O)CC[C@H]1CC[C@]2(CCCN(Cc3cccnc3)C2)O1 | / | / | / | / | / | 1 | /
Cc1cc(NC(=O)c2ccc(S(=O)(=O)N3CCOCC3)cc2)nc2c1c(=O)oc1ccccc12 | / | -2 | -103 | 0 | -10 | 36* | 16
O=C(NCCO)C1(C(=O)C2CC2)CC(c2ccccc2C(F)(F)F)=NO1 (stereo not given) | / | / | / | / | / | 4 | /
Cc1ccc(NC(=O)c2ccc3nsnc3c2)c(Cl)c1 | 0 | -4 | / | 3 | 1 | 27* | 16
Cc1cccc2cc(C#N)c(NCCNC(=O)NC3CCCCC3)nc12 | 0 | 1 | -10 | -5 | -1 | 62* | 31* | RORg counter=>40
